Our source for the Percent Effect values is ChEMBL document CHEMBL3988442, “University of Dundee, Small-Polar-MMV Screening Library” (2021).

SMILES strings stand for the structures. In all, about 67,000 compounds went through this assay and about 300 (0.45%) showed an effect of 50% or more. The sample holds strong results, similar compounds and a random draw of the others, so the mix is not that of the screen.

For the test, the target named is Polyketide synthase Pks13 (Mycobacterium tuberculosis (strain ATCC 25618 / H37Rv)) (UniProt I6X8D2). In words: Mycobacterium tuberculosis Polyketide synthase 13 Thioesterase (PKS13). The note with it: 30 µM. Also noted: scale not given: in the data most compounds retested in dose-response had high values. The test is classed as functional.
Chain of Polyketide synthase Pks13 (Mycobacterium tuberculosis (strain ATCC 25618 / H37Rv)) (I6X8D2 whole entry): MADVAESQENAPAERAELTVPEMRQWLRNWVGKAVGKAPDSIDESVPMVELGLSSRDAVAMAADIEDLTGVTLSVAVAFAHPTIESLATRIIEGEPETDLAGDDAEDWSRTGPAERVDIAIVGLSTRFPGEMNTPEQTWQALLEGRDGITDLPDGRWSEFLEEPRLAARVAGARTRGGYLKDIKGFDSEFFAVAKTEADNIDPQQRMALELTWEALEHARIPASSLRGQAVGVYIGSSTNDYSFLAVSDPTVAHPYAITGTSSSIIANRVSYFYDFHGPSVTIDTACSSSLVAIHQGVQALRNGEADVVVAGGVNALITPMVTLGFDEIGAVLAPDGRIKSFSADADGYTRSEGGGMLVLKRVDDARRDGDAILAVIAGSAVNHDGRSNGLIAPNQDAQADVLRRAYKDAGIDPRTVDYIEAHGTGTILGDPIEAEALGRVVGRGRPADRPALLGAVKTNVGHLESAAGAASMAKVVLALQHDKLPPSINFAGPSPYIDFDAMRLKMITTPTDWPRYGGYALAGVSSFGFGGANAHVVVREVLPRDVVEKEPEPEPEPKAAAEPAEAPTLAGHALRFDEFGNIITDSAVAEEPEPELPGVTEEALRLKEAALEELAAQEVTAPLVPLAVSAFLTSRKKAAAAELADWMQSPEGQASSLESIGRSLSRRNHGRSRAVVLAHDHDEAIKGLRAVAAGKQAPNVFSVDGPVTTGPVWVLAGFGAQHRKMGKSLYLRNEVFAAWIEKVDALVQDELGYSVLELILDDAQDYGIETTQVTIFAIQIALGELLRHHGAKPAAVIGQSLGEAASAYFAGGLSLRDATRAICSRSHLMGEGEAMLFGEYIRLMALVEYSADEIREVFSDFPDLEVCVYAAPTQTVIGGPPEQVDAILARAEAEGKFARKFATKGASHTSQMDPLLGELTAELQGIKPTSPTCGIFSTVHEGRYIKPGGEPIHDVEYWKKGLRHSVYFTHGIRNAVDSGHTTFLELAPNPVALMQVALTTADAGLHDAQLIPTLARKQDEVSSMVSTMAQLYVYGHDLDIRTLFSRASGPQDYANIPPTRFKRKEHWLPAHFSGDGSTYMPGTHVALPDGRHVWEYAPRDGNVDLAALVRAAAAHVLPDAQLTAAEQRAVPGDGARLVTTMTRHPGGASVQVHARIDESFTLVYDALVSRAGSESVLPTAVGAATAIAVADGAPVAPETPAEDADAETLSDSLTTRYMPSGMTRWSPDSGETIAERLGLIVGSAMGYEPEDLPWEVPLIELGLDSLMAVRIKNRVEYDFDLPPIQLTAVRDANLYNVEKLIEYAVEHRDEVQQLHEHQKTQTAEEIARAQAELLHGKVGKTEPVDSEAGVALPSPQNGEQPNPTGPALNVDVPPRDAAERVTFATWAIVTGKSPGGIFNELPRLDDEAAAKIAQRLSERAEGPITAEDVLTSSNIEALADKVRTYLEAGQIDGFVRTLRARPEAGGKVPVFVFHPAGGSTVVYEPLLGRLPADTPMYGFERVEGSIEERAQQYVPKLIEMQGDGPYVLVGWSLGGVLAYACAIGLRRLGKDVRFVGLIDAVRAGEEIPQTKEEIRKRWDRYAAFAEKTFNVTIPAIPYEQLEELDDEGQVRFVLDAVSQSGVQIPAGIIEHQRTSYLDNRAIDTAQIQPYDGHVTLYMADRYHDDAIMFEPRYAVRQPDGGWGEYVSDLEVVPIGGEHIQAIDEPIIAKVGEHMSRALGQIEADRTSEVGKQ
Consider `COCCN1C[C@@H]2CN(Cc3ccoc3)CCC[C@]2(C(=O)O)C1`, for which the Percent Effect is -27.8%.

`O[C@]12CCNC[C@H]1CN(c1nccc3ccccc13)CC2`: the Percent Effect worked out at -2.31%.

As to `CS(=O)(=O)N[C@@H]1CN(Cc2ccoc2)C[C@@H]2CCCO[C@@H]21`, the Percent Effect worked out at -30.2%.

Take `Cc1cc(S(=O)(=O)Nc2cccc(I)c2)sc1C(=O)O`: the Percent Effect is 70%.

Turning to `Cc1cccc(CN2C[C@@H]3COC[C@]3(COc3cccnc3)C2)n1`, the Percent Effect was 8.46%. Take `c1cc(CN2C[C@H](OCC3CCOCC3)[C@H]3COC[C@H]32)cs1`: the Percent Effect was found to be 1.55%. For the compound `COCCc1noc(-c2cn(Cc3ccc(OC)cc3)nn2)n1`, the Percent Effect is -2.84%.

In the case of `COC(=O)c1cc(NC2CCN(CC(F)(F)F)C2=O)ccc1C` (configuration not stated), the Percent Effect was determined as 9.8%.

For `CCc1cc(C(=O)N2CCC(c3cc4ncccc4cn3)CC2)no1`, the Percent Effect was -21.6%. With `CCC(CC)CN1C[C@@H]2OCCN(Cc3cnn(C)c3)[C@@H]2C1` the figure was -3.42%. Then `c1ccc2c(c1)CN(c1ncnc3c1CCNC3)CCO2`, with -34%.

As for `COc1cc(/C=C/c2ncc(C(=O)O)s2)cc(Cl)c1OC`, the Percent Effect is 16.6%. Then `O=C(Nc1ccccc1)N1C[C@H]2C[C@H](C(=O)N3CCCC3)[C@@H](C1)O2`, with -39.5%; and `COCCNc1nc2c(c(NCc3ccncc3)n1)CCNCC2`, with -8.09%. For the compound `c1cncc(OC[C@@]23CCO[C@@H]2CCN(Cc2cccs2)C3)c1`, the Percent Effect is 12.4%. As to `CC(NC(=O)COCC(F)(F)F)c1nnc2n1CCCCC2` (configuration not stated), the Percent Effect amounted to -15.5%. With `Cc1nc(-c2ccc(Cl)s2)sc1C(=O)NCCS(N)(=O)=O` the figure was 54%; with `COCC1CCN(C(=O)c2cc(-c3ccco3)nc3c(Cl)cccc23)C1` (configuration not stated), 66.3%; with `COCCN1CCO[C@@H]2CN(Cc3ccc(C)s3)C[C@@H]2C1`, -27.7%. For `Cc1c(C(=O)N2CCOCC2)nnn1-c1ccc2ncccc2c1`, the Percent Effect turned out to be 67.3%. Then `CC(C)c1cc(CN2CCNCC2)no1`, with 18.9%; and `O=C(c1cnco1)N1C[C@@H]2CC[C@H](Oc3ccccc3F)[C@@H]2C1`, with 6.58%. Then `Cc1noc([C@]23COC[C@H]2CN(C(=O)COC2CCCC2)C3)n1`, with -5.31%; and `COCCCN1C(=O)CC[C@H]2CN(Cc3cc4ccccc4o3)CC[C@H]21`, with -4.88%. For `O=C1O[C@@H]2CN(Cc3cccc(O)c3)C[C@@H]2N1CCCN1CCOCC1`, the Percent Effect was found to be -3.82%. Then `CN1CCc2cc(C(=O)N(C)C)c(NCC3CC3)nc2CC1`, with -5.51%. Take `CC(=O)NCCNC(=O)c1sc(-c2ccc(C)cc2C)nc1C`: the Percent Effect was determined as -6.1%.

`CC(C)CN1C[C@H]2C[C@H](C(=O)NC3CCC3)[C@@H](C1)O2`: the Percent Effect was 8.3%. As to `O=C(Cc1cnccn1)N1C[C@H]2CC[C@@H]1CN(Cc1cscn1)C2`, the Percent Effect was -24.8%.

For `CCc1ccc(CN2CC[C@@H]3CN(S(C)(=O)=O)CCO[C@@H]3C2)o1`, the Percent Effect was found to be -6.54%. Regarding `O=C(Nc1cccnc1)[C@H]1COC[C@H]2CN(C3CCCC3)C[C@H]21`, the Percent Effect is -10.2%. Then `c1ccc2oc(CCCN3CCCCC3Cn3cncn3)nc2c1` (configuration not stated), with 58.4%; and `CN1CCN2C[C@@H](CO)[C@H](c3ccccc3)[C@H]2C1`, with 1.92%; and `CC(C)(C)OC(=O)N1CCCCC1C(=O)NCc1cc[nH]n1` (configuration not stated), with -18.2%. Then `Cn1ccc(C(=O)NCc2cccc(N3CCCCC3=O)c2)cc1=O`, with 14.5%; and `CC(=O)c1ccc(N2CCC(CO)(CCOc3ccccc3)CC2)nc1`, with 8.13%; and `Cn1ccc(C(=O)NCc2cccc(CN3CCCC3)c2)cc1=O`, with 56.3%. For the compound `Cc1ccc(CS(=O)(=O)N2CC[C@H]3[C@H]2CCN3C)cc1`, the Percent Effect amounted to 37.1%.

On to `CN1CC2(CCCN(Cc3nnc(-c4ccccc4)o3)CC2)OC1=O` (configuration not stated), for which the Percent Effect came out at -7.32%. With `O=C(C[C@H]1[C@H]2CN(c3ncccn3)C[C@@H]12)Nc1cccnc1` the figure was -4.86%; with `COc1ccc2nc(C[C@@H]3C[C@@H](C(C)C)[C@H](CN(C)C)C=C3C)[nH]c2n1`, -71.1%; with `CCOC(=O)[C@@H]1[C@@H](c2ccccc2)CN2CCN(S(C)(=O)=O)C[C@H]12`, -1.54%. For `Cc1ncc2c(n1)CN(CCCc1nc3ccccc3o1)CC2`, the Percent Effect worked out at 94.6%. With `COCC(=O)NC[C@H]1CC[C@H](c2nnc(-c3cccnc3)o2)CC1`, the Percent Effect was 5.07%. With `CCN(CC)c1nc2sc(C(=O)NC(C)(C)C(=O)OC)cc2s1`, the Percent Effect turned out to be 39.6%. Then `O=C(NCc1ccc2c(c1)OCCO2)N1CCC(CO)CC1`, with 52.7%; and `COCC(=O)N1CCC(c2cc(C(F)(F)F)n3ccnc3n2)CC1`, with 61.5%; and `Cc1csc(CNc2cnc3c(c2)c(C)nn3C)n1`, with 54.4%. Then `CO[C@@H]1CC[C@@H](N(C)C(=O)c2cn3cc(C)ccc3n2)[C@H]1O`, with -0.591%; and `O=C(NCCCO)C1(N2CCCCC2)Cc2ccccc2C1`, with -29.6%; and `CNC(=O)N1C[C@H]2N(c3ncccn3)CCC[C@@]2(C(=O)NCC2CC2)C1`, with -22%.

Regarding `O=C(O)c1csc(S(=O)(=O)Nc2cccc(OCC(F)(F)F)c2)c1`, the Percent Effect is 50%.

Take `COc1ccc(CN2C[C@@H]3OCCN(c4ncccn4)[C@@H]3C2)cc1`: the Percent Effect is -27.4%. For `CC(NC(=O)NCC(C)(C)C(N)=O)c1nc(-c2ccccc2)cs1` (configuration not stated), the Percent Effect is 55.9%. With `CN1CC[C@H]2CN(C(=O)c3csc(Cc4ccccc4)n3)C[C@H]21` the figure was -37.9%; with `Cc1cc(N2CCN(C(=O)[C@@H]3C[C@@H]4C=C[C@H]3C4)CC2)cc(C)n1`, -10.7%. As to `CN(C)C(=O)N1C[C@@H]2CC[C@H](C1)N(C(=O)CCCn1cncn1)C2`, the Percent Effect worked out at -5.92%.
